Source: PubChem (The Scripps Research Institute Molecular Screening Center)
ASK1 inh – ASK1 kinase inhibitors, primary screen, biochemical, AlphaScreen. inhibition, % at 7.44 µM. 22,000 compounds, 0.99% hits. AlphaScreen MKK6 phosphorylation by ASK1, luminescence. Mitogen-activated protein kinase kinase kinase 5 (Homo sapiens), Q99683; in the data active means inhibition above about 35%;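 further: 0% = median of compound wells and 100% = no enzyme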
ULK1 inh – ULK1 kinase inhibitors, primary screen, biochemical, AlphaScreen; AlphaScreen Atg13 phosphorylation by ULK1, luminescence; 30,000 compounds, 1.9% hits; inhibition, % at 5.96 µM; AID 1259251, 2017; in the data active means inhibition above about 43%;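 further: 0% = median of compound wells and 100% = no enzyme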
Target sequence (O75385 whole entry, looked up): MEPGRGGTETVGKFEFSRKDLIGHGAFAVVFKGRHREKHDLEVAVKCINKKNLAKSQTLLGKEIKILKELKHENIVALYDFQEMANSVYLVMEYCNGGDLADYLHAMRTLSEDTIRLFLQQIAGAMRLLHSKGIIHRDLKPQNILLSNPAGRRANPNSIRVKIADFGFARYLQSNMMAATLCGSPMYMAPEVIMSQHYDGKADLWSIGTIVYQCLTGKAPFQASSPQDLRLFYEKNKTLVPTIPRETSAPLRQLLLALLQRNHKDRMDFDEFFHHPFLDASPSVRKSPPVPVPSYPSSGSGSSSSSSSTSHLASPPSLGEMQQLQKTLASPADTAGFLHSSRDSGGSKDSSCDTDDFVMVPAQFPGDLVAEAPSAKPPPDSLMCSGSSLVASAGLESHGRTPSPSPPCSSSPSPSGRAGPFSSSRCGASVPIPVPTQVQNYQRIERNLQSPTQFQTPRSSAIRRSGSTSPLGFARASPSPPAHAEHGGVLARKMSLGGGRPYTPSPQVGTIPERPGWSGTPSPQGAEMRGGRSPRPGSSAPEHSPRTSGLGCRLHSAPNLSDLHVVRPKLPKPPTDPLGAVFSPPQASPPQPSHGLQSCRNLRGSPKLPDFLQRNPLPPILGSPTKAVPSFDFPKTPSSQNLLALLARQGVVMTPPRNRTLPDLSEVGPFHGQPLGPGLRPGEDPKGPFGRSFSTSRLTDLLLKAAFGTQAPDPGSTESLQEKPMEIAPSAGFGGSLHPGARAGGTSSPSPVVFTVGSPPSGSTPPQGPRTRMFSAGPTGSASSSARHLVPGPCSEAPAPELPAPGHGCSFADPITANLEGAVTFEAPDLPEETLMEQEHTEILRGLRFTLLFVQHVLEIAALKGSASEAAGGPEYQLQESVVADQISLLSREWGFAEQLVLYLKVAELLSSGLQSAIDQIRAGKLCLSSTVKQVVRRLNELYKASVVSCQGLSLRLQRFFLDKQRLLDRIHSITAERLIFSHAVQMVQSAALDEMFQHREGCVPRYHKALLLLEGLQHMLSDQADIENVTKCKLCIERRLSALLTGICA
* = called active by the depositor; / = no result shown. Most compounds without a hit are left out; they make up all but 2.4% or so of the library.

SMILES | ASK1 inh | ULK1 inh
CN1CCN(C(=O)c2ccc(-c3cccc(C(=O)NCc4ccccc4)n3)cc2)CC1 | 15 | 70*
Cc1nn(C)c(C)c1-c1nc(NCCOc2ccccc2)c2ncn(-c3ccsc3)c2n1 | 6 | 19
N#C/C(=C\c1nn(-c2ccccc2)c(N)c1C#N)c1ccco1 | / | 45*
COc1ccc2c(c1)CC(c1nc3c(OC)cc(-c4cn[nH]c4)cc3c(=O)[nH]1)CO2 (stereo not given) | -14 | -5
Clc1nc(NCc2cccnc2)c2ncn(C3CCCCC3)c2n1 | -6 | -1
O=C(Nc1ccc(N2CCOCC2)cc1)c1cnc(N2CCOCC2)s1 | 4 | 45*
CC(C)n1cnc2c(Nc3ccccc3)nc(Nc3ccccn3)nc21 | -4 | 49*
CC(C)S(=O)(=O)Nc1ccc(-c2ccnc(Nc3ccc(S(N)(=O)=O)cc3)n2)cc1 | -9 | 50*
COCCNc1cc(-c2ccccc2F)nc(-c2ccncc2)n1 | / | -9
Cc1noc(C)c1-c1nc(NCCCN2CCCC2=O)c2ncn(C3CCCCC3)c2n1 | 3 | -7
O=C(Nc1ccc(N2CCOCC2)cc1)c1cncc(-c2ccc(N3CCOCC3)nc2)c1 | 10 | 15
O=C(Nc1ccc(N2CCOCC2)cc1)c1cncc(Nc2ccncc2)c1 | -28 | 66*
CN(C)c1cccc(Nc2nc(NC3CC3)c3[nH]cnc3n2)c1 | 34 | 43*
C[C@@H]1CN(C(=O)Nc2cccc(Nc3nccc(-c4ccc(N5CCC(O)CC5)c(C#N)c4)n3)c2)C[C@H](C)O1 | -16 | 76*
COc1cc(C=NNC(=O)c2ccncc2)ccc1O | / | 13
Cc1nc(C)n(-c2ccc(Nc3cc4cc(-c5cn[nH]c5)ccc4cn3)cc2)n1 | -35 | 81*
CCN(CC)c1cc(-c2ccccc2F)nc(-c2ccccn2)n1 | / | -18
CC(C)(C)C(=O)N1CCC(c2nc(-c3cnccn3)no2)CC1 | / | 7
NC(Cc1ccccc1)c1nc2ccc(-c3cncc4ccccc34)cc2[nH]1 (stereo not given) | 4 | 57*
Fc1cc(-c2ccnc(Nc3ccc(N4CCOCC4)cc3)n2)cc(N2CCOCC2)c1 | 33 | 5
O=C(NCc1cccnc1)c1ccc2nc(NCCCN3CCCC3=O)sc2c1 | 3 | -8
Cc1cc(N2CCCC2)nc(Nc2ccc(NS(=O)(=O)c3cccc(F)c3)cc2)n1 | / | -29
O=C(Cc1cn(-c2ccc(N3CCC(N4CCOCC4)CC3)nn2)c2ccccc12)NCc1cccc(C(F)(F)F)c1 | -3 | 0
CC(=O)Nc1ccc(Nc2nc(Cl)nc3c2ncn3C(C)C)cc1 | -19 | 47*
Cn1cc(-c2ccc3cnc(Nc4ccc(-n5cnc(N6CCCC(O)C6)n5)cc4)nc3c2)cn1 (stereo not given) | 6 | 79*
SMILES | ASK1 inh | ULK1 inh
CCOC(=O)C(N)Cc1ccc(O)c(O)c1 (stereo not given) | / | 66*
COc1ccc(CCNc2nc(Cl)nc3c2ncn3-c2ccsc2)cc1 | -4 | -7
CC(C)n1cnc2c(Nc3ccc(N4CCOCC4)cc3)nc(NCCN3CCOCC3)nc21 | 2 | 23
CN(C)CCNc1cc(-c2ccncc2)nc(-c2ccncc2)n1 | / | 12
Cc1ccc(-c2nnc3n(Cc4ccc(Cl)cc4)c4c(=O)[nH]c(=O)n(C)c4n23)cc1 | / | 1
CC(=O)Oc1c(C)c(C)c2c(c1C)CCC(C)(CCCC(C)CCCC(C)CCCC(C)C)O2 (stereo not given) | / | 2
Cc1cc(NCc2ccccc2)nc(Nc2ccc(N3CCOCC3)cc2)n1 | 24 | 11
Cn1ncc(-c2ccnc(Nc3ccc(N4CCOCC4)cc3)c2)c1Nc1ccccc1 | 19 | 12
O=C1C(=O)c2ncccc2-c2cccnc21 | / | 38
O=C1CCCN1CCCNc1nc(NCCN2CCOCC2)c2[nH]cnc2n1 | 4 | 11
Cc1noc(C)c1-c1nc(NCCN2CCOCC2)c2ncn(C(C)C)c2n1 | -9 | 6
Cc1nc(Nc2ccccc2)cc(-c2cncc(-c3ccccc3)c2)n1 | / | 0
CN1CCN(C(=O)c2ccc(-c3nc(Nc4ccc(Oc5ccccc5)cc4)c4ncn(Cc5ccc(C(F)(F)F)cc5)c4n3)cc2)CC1 | 8 | -2
OCC1CCCN1c1nc(NCCc2ccc(O)cc2)c2ncn(-c3ccccc3)c2n1 (stereo not given) | 2 | 5
CCc1ccccc1NC(=O)c1ccc(=O)oc1 | / | 2
NC(=O)c1nccnc1Nc1ccnc(Nc2ccc(N3CCOCC3)cc2)c1 | 9 | 17
Fc1cnc(Nc2ccc(CN3CCCCC3)cc2)nc1-c1cc(N2CCOCC2)cc(C(F)(F)F)c1 | 8 | -14
Cc1cccc(NC(=O)c2ccc(C(F)F)o2)c1N1CCC2(CC1)OCCO2 | -1 | 1
O=C(NCc1cccs1)c1nccc(Nc2ccncn2)n1 | -3 | 10
CC(O)c1ccc(Nc2nccc(-c3ccc(NS(C)(=O)=O)cc3)n2)cc1 (stereo not given) | -7 | 69*
Cc1cnc(Nc2ccc(-n3ccnc3)cc2)nc1Nc1ccccc1 | -33 | 35
COc1ccc(-c2nc(NCc3cccc(C(F)(F)F)c3)c3ncn(CCN4CCCC4=O)c3n2)cc1 | -5 | -1
CC(C)n1cnc2c(Nc3ccccc3)nc(Nc3cnccn3)nc21 | 3 | 23
NC(=O)c1ccccc1Nc1nc(Nc2ccc(N3CCOCC3)c(F)c2F)ncc1Cl | -52 | 39
Nc1ncnc2nc(N3CCc4ccccc4C3)[nH]c12 | -6 | 19
SMILES | ASK1 inh | ULK1 inh
O=C(NCCN1CCOCC1)c1cccc(-n2ncc3cc(N(c4ccccc4)c4ccccc4)c(N4CCOCC4)cc32)c1 | -12 | 16
COc1cnc(Nc2ccc(N3CCOCC3)cc2)nc1-c1ccc(S(C)(=O)=O)cc1 | 16 | 46*
C[C@H]1c2cccc(O)c2C(O)=C2C(=O)[C@]3(O)C(O)=C(C(N)=O)C(=O)[C@@H](N(C)C)[C@@H]3[C@@H](O)[C@@H]21 | / | 52*
Cc1ncn(-c2ccc(Nc3ncc4cccc(-n5cccn5)c4n3)cc2)n1 | -23 | 45*
CC(=O)c1cccc(-c2ncc(C(=O)NC3CCN(Cc4ccccc4)CC3)s2)c1 | 4 | 4
Cn1cc(-c2ccc3cnc(Nc4ccc(-n5cnc(N6CCOCC6)n5)cc4)nc3c2OCCN2CCOCC2)cn1 | 1 | 33
CC(=O)Nc1ccc(Nc2cc(Nc3ccncc3)nc(N)n2)cc1 | -1 | 2
Cc1cnc(NCCCN2CCCC2=O)nc1NCCN1CCOCC1 | 0 | 7
O=C(Nc1ccc(N2CCOCC2)cc1)c1cnc(NCCCN2CCCC2=O)s1 | -5 | 56*
N#Cc1cc(-c2ccnc(Nc3ccc(N4CCOCC4)cc3)n2)cc(N2CCNCC2)c1 | 35 | 78*
CNC(=O)c1ccccc1Nc1nc(Nc2ccc(N3CCOCC3)c(Cl)c2)ncc1Cl | -27 | 58*
c1ccc2nc(Nc3ccc(-n4cnc(N5CCOCC5)n4)cc3)ncc2c1 | -7 | 46*
O=C(NC1CCN(Cc2ccccc2)CC1)c1ccc2nc(Nc3ccncn3)sc2c1 | -7 | 11
c1cn(-c2ccc(Nc3nc(NC4CC4)c4ncn(-c5ccsc5)c4n3)cc2)cn1 | 14 | 53*
CCNc1ncc(C)c(NCCOc2ccccc2)n1 | 0 | 2
COc1cc2nc(Nc3ccc(N4CCOCC4)cc3)nc(Nc3ccc(OCCN4CCCCC4)cc3)c2cc1OC | 49* | -8
